The source made the active and inactive calls. The calls were made as follows: active = hit-call score of the fitted dose curve at least 0.9, where 1 is the maximum; inactive = score below 0.9.
How the values were obtained:
[1] = ATG_GLI_CIS: Attagene CIS-FACTORIAL HepG2 Assay for human Zinc Finger Protein GLI1 (AID 2282945); settings: HepG2, Attagene cis-factorial reporter mRNA, GLI element; actives raise or lower the signal
In short: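 HepG2 cells transiently transfected with cis-promoter multiplexed reporter units report endogenous transcription factor activity. After 24 h chemical exposure, reporter mRNA was quantified by RT-PCR, 6-FAM labelling, HpaI digestion and capillary electrophoresis, with bidirectional fitting against DMSO.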

[2] = ATG_GRE_CIS: Attagene CIS-FACTORIAL HepG2 Assay for human Glucocorticoid Response Elements (GRE) (AID 2282947); settings: HepG2 GRE cis-reporter, Attagene multiplex mRNA; actives raise or lower the signal
In short: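 Cells (HepG2) bearing transfected cis-promoter reporter transcription units were treated with chemical for 24 hours. Reporter mRNA was measured via RT-PCR with capillary electrophoresis, and activity was fitted in both directions relative to DMSO.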

[3] = ATG_ISRE_CIS: Attagene CIS-FACTORIAL HepG2 Assay for human Interferon Regulatory Factor 1 (IRF1) binding to an Interferon-Stimulated Response Element (ISRE) (AID 2282948); settings: HepG2 ISRE cis-reporter (Attagene), mRNA transcription readout; actives raise or lower the signal
In short: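 Uses HepG2 liver cells transfected with cis-regulated reporters and measures mRNA 24 h post-dosing through RT-PCR, primer-extension labelling and capillary electrophoresis, with DMSO as negative control.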

[4] = ATG_M_32_CIS: Attagene CIS-FACTORIAL HepG2 Assay for M32 Transcription Factor (Internal Marker) (AID 2282949); settings: HepG2 Attagene cis-factorial M32 reporter, mRNA; actives raise or lower the signal;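 also: background control marker of the multiplexed CIS panel rather than a real target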
In short: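 HepG2 human liver cells transiently transfected with cis-promoter-driven multiple reporter transcription units, dosed 24 h. Reporter mRNA quantified by RT-PCR, FAM-labelled primer extension, HpaI digest and capillary electrophoresis; bidirectional fit versus DMSO baseline.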

[5] = ATG_M_06_CIS: Attagene CIS-FACTORIAL HepG2 Assay for M06 Transcription Factor (Internal Marker) (AID 2282950); settings: HepG2 Attagene CIS-FACTORIAL M06 internal marker reporter; actives raise or lower the signal
In short: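 Measured 24 h post-dosing in transiently transfected HepG2 cells, this internal-marker endpoint reports reporter mRNA via RT-PCR with fluorescent primer extension and capillary electrophoresis. DMSO served as negative control and baseline for bidirectional fitting.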

[6] = target: Hypoxia-inducible factor 1-alpha (Homo sapiens) (UniProt Q16665); assay: ATG_HIF1a_CIS: Attagene CIS-FACTORIAL HepG2 Assay for human Hypoxia Inducible Factor 1 (HIF1A) (AID 2282951); settings: HepG2 Attagene cis-factorial HIF1a reporter transcription; actives raise or lower the signal
In short: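 Transient MRTU transfection of human HepG2 liver cells, 24 h compound treatment, then total RNA isolation, oligo(dT) reverse transcription, PCR amplification, fluorescent labelling and capillary electrophoresis of reporter fragments. Gain or loss relative to DMSO.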

[7] = target: Hepatocyte nuclear factor 6 (Homo sapiens) (UniProt Q9UBC0); assay: ATG_HNF6_CIS: Attagene CIS-FACTORIAL HepG2 Assay for human Hepatocyte Nuclear Factor 6 (HNF6) (AID 2282952); settings: HepG2 Attagene cis-factorial HNF6 reporter transcription; actives raise or lower the signal
In short: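 Using cis-element reporters in HepG2 liver cells, the assay tracks endogenous factor-driven transcription 24 h post-dosing. Signal comes from 6-FAM-labelled, HpaI-digested RT-PCR fragments, with gain or loss scored against DMSO.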

[8] = target: Heat shock factor protein 1 (Homo sapiens) (UniProt Q00613); assay: ATG_HSE_CIS: Attagene CIS-FACTORIAL HepG2 Assay for human Heat Shock Transcription Factor 1 (HSE) (AID 2282953); settings: HepG2 HSE cis-reporter, Attagene RNA transcription; actives raise or lower the signal
In short: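 Reporter mRNA induction in HepG2 is measured 24 h after dosing, using transiently transfected multiplexed cis-regulated reporter units. Signal comes from capillary electrophoresis of labelled RT-PCR products, with DMSO as negative control.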

[9] = ATG_MRE_CIS: Attagene CIS-FACTORIAL HepG2 Assay for human Metal Responsive Element (MRE) (AID 2282954); settings: HepG2 MRE cis-reporter transcription, Attagene multiplex; actives raise or lower the signal
In short: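 Cells were transfected with cis-promoter reporter transcription units, then dosed for 24 h. RNA was reverse-transcribed, amplified, fluorescently labelled and resolved by capillary electrophoresis, and activity was fitted in both directions relative to DMSO.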

Sequence of Hypoxia-inducible factor 1-alpha (Homo sapiens) (Q16665 whole entry, looked up, the tested form may be a part): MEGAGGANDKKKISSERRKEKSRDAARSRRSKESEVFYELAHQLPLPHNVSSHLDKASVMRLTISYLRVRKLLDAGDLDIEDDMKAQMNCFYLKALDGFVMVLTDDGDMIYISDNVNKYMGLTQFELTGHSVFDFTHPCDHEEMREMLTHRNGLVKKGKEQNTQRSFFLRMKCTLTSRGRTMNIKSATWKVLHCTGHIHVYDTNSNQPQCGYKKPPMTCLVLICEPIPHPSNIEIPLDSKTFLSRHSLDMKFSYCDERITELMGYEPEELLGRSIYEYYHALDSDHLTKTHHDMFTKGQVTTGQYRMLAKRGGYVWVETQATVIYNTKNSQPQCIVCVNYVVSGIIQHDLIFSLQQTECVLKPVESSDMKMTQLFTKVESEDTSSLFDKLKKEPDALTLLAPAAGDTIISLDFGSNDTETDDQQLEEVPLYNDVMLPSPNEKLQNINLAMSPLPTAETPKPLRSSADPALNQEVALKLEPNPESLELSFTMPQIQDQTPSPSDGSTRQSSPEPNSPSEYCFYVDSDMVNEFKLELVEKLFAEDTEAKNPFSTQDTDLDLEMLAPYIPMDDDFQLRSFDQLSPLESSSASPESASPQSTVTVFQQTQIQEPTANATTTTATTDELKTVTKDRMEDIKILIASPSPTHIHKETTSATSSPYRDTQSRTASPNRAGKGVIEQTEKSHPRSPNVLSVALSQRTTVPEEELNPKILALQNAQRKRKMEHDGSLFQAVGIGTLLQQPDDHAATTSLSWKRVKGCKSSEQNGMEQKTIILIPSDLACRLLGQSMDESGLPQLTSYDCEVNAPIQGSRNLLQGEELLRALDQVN
Sequence of Hepatocyte nuclear factor 6 (Homo sapiens) (Q9UBC0 whole entry, looked up, the tested form may be a part): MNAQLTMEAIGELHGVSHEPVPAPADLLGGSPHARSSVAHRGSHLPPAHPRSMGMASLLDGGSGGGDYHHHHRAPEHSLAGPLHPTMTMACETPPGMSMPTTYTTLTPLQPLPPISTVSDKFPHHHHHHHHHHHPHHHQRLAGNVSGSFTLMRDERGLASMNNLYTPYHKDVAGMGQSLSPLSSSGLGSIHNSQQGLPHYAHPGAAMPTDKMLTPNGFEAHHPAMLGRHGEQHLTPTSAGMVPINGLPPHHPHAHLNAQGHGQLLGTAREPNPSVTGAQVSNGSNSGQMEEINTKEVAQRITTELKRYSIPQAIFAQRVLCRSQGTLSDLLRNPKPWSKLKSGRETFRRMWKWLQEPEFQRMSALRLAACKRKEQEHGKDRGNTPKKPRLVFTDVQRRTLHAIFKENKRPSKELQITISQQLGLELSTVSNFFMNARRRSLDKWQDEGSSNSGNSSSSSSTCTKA
Sequence of Heat shock factor protein 1 (Homo sapiens) (Q00613 whole entry, looked up): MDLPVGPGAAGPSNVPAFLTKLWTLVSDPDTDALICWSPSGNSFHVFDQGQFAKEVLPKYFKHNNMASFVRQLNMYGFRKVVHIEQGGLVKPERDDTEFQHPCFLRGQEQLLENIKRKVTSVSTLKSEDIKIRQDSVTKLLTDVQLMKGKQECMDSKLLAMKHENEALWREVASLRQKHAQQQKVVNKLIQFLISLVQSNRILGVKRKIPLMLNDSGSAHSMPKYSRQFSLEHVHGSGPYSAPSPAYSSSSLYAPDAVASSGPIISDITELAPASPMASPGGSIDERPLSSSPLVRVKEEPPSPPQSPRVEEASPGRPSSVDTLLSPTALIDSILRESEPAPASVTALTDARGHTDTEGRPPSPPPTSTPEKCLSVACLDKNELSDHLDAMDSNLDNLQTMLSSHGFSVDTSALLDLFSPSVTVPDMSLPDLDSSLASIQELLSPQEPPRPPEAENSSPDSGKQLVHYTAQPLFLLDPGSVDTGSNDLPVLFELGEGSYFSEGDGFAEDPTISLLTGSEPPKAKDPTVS

| Compound | outcome [1] | outcome [2] | outcome [3] | outcome [4] | outcome [5] | outcome [6] | outcome [7] | outcome [8] | outcome [9] | AC50 [9] | AC50 [1] | AC50 [3] | AC50 [8] |
| --- | --- | --- | --- | --- | --- | --- | --- | --- | --- | --- | --- | --- | --- |
| Cc1c(Cl)cccc1Cl | inactive | inactive | inactive | inactive | inactive | inactive | inactive | inactive | inactive |  |  |  |  |
| CC/C=C\CCOC(=O)c1ccccc1O | inactive | inactive | inactive | inactive | inactive | inactive |  | inactive | inactive |  |  |  |  |
| CC(=O)OC(C)c1ccccc1 (stereo not drawn) | inactive | inactive | inactive | inactive | inactive | inactive | inactive |  | inactive |  |  |  |  |
| CCC(C)c1ccccc1 (stereo not drawn) | inactive | inactive | inactive | inactive | inactive | inactive |  | inactive | inactive |  |  |  |  |
| O=C1CCCN1C1CCCCC1 | inactive | inactive | inactive | inactive | inactive | inactive | inactive | inactive | inactive |  |  |  |  |
| COc1ccc(C(=O)c2ccccc2)c(O)c1 | inactive | inactive | inactive | inactive | inactive | inactive | inactive |  |  | 130 µM (active) |  |  |  |
| C=CC(=O)NCOCCCC | inactive | inactive | inactive | inactive | inactive | inactive | inactive | inactive | inactive |  |  |  |  |
| CC(=O)CCC=C(C)C | inactive | inactive | inactive | inactive | inactive | inactive | inactive | inactive | inactive |  |  |  |  |
| CC(=O)OCCc1ccccc1 | inactive | inactive | inactive | inactive | inactive | inactive | inactive | inactive | inactive |  |  |  |  |
| CCCc1ccc(O)c(OC)c1 | inactive | inactive | inactive | inactive | inactive | inactive |  | inactive | inactive |  |  |  |  |
| CC(C)CO | inactive | inactive | inactive | inactive | inactive | inactive |  |  | inactive |  |  |  |  |
| O=C(O)/C=C/c1ccccc1 | inactive | inactive | inactive | inactive |  | inactive | inactive |  | inactive |  |  |  |  |
| COc1nccnc1CC(C)C | inactive | inactive | inactive | inactive |  | inactive |  |  | inactive |  |  |  |  |
| CCc1cccc(C)c1N | inactive | inactive | inactive |  | inactive | inactive |  | inactive | inactive |  |  |  |  |
| CC(C)c1cc(C(C)C)cc(C(C)C)c1 |  | inactive |  |  |  | inactive | inactive |  | inactive |  | 146 µM (active) | 176 µM (active) |  |
| COc1cc(C)ccc1O | inactive | inactive | inactive | inactive | inactive | inactive |  | inactive | inactive |  |  |  |  |

| Compound | outcome [1] | outcome [2] | outcome [3] | outcome [4] | outcome [5] | outcome [6] | outcome [7] | outcome [8] | outcome [9] | AC50 [9] | AC50 [1] | AC50 [3] | AC50 [8] |
| --- | --- | --- | --- | --- | --- | --- | --- | --- | --- | --- | --- | --- | --- |
| CC(CC(C)C)=NO | inactive | inactive | inactive | inactive |  | inactive | inactive | inactive | inactive |  |  |  |  |
| C1CNCCN1 | inactive | inactive | inactive | inactive |  | inactive | inactive | inactive | inactive |  |  |  |  |
| Cc1c[nH]c(=O)[nH]c1=O | inactive | inactive | inactive | inactive |  | inactive | inactive | inactive | inactive |  |  |  |  |
| CCOC(=O)OC(=O)OCC | inactive | inactive | inactive |  | inactive | inactive | inactive |  | inactive |  |  |  |  |
| CC(=O)OC1CCCCC1C(C)(C)C (stereo not drawn) | inactive | inactive | inactive | inactive |  | inactive | inactive | inactive | inactive |  |  |  |  |
| O=C(O)CCCC(=O)O | inactive | inactive | inactive |  | inactive | inactive | inactive | inactive | inactive |  |  |  |  |
| CC(C)[N+](C)(CCOC(=O)C1c2ccccc2Oc2ccccc21)C(C)C | inactive | inactive | inactive | inactive |  |  | inactive | inactive | inactive |  |  |  |  |
| O=C(O)CC(C(=O)O)S(=O)(=O)O (stereo not drawn) | inactive | inactive | inactive |  | inactive | inactive | inactive |  | inactive |  |  |  |  |
| CCOC(=O)c1ccc(C)cc1 | inactive | inactive | inactive | inactive | inactive | inactive |  |  | inactive |  |  |  |  |
| CC=C(C)C=CC=C(C)C | inactive | inactive | inactive | inactive |  | inactive | inactive | inactive | inactive |  |  |  |  |
| CC(C)c1ccc(O)c(C(C)C)c1 | inactive | inactive | inactive | inactive |  | inactive | inactive | inactive | inactive |  |  |  |  |
| CCC(=O)C1CC(C(C)C)CC=C1C (stereo not drawn) | inactive | inactive | inactive | inactive |  | inactive | inactive |  | inactive |  |  |  |  |
| CCOC(=O)CC(=O)c1ccccc1 | inactive | inactive | inactive |  | inactive | inactive | inactive | inactive | inactive |  |  |  |  |
| CN1CCN(C)CC1 | inactive | inactive | inactive | inactive |  | inactive | inactive | inactive | inactive |  |  |  |  |
| C=CC(=O)O[C@H]1C[C@@H]2CC[C@@]1(C)C2(C)C |  | inactive | inactive |  |  | inactive | inactive |  | inactive |  | 186 µM (active) |  | 161 µM (active) |
| C=C(C)C(=O)OCCCCCCCCCCCC | inactive | inactive | inactive |  | inactive | inactive | inactive | inactive | inactive |  |  |  |  |

Source: PubChem BioAssay (EPA / NIEHS)
